Assay results from PubChem BioAssay (NCI).
This is part of a sample that, as a whole, favours compounds with a hit. Of some 83,000 tested, about 20% had one in any assay.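 Single-dose data. Exposure time 48 hours. Values below 10 considered active.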 Values without a mark were called inactive. The source made the active and inactive calls.

Each compound was assayed on 786-0 renal (assay: NCI-60 one-dose screen, 48 h (100 = growth as untreated, 0 = no growth, -100 = all killed)). Conditions: 10 µM unless noted.

| SMILES | growth |
| --- | --- |
| Cc1ccc(NC(=O)c2ccc(CN3CCN(C)CC3)cc2)cc1Oc1ccc(-c2[nH]nc3ncnc(N)c23)cc1 | 63.7% |
| c1ccc(C(c2nc3ncncc3[nH]2)N2CSc3nc4ccccc4n3C2)cc1 (stereo not drawn) | 101% |
| COc1ccc(Cn2cc3c(c2-c2cc(OC)c(OC)c(OC)c2)CCc2c(CN4CCCC4)noc2-3)cc1 | 47.9% |
| CC1=CC(=O)C2=C(C)CC(OC(=O)CCc3ccccc3)[C@@H]3[C@H](OC(=O)[C@@H]3C)[C@@H]12 (stereo partly drawn) | 92.6% |
| CCCCCc1ccc(S(=O)(=O)Nc2cccc(-c3csc(NC(=O)CN4CCN(CCO)CC4)n3)c2)cc1 | 71.1% |
| O=C(Nc1ccc(F)c(F)c1)c1cc(-c2ccc(F)cc2F)ccc1O | 9.53% (active) |
| COc1c(N2CC3CCCNC3C2)c(F)cc2c(=O)c(C(=O)N/N=C/c3ccc(N(C)C)cc3)cn(C3CC3)c12 (stereo not drawn) | 37.7% |
| CC(=O)C1=C(C)NC(NN)=NC1c1cccc(Cl)c1 (stereo not drawn) | 104% |
| C=CCn1c(SCC(=O)Nc2ccc(C(=O)/C=C/c3ccc(Br)cc3)cc2)nnc1-c1c[nH]c2ccccc12 | 102% |
| COc1cc(Cn2cc3c(c2)-c2onc(CN4CCCC4)c2CC3)cc(OC)c1OC | 99.4% |
| O=C1Nc2ccccc2/C1=C/c1ccc(CO)n1-c1ccc(Cl)cc1 | 88.4% |
| O=C(CSc1nc2ccccc2c(=O)n1-c1ccc(Cl)cc1)N/N=C/c1ccc(N2CCCCC2)cc1 | 7.2% (active) |
| Cc1ccc(-n2c(/C=C3\C(=O)Nc4ccccc43)ccc2CO)cc1 | 101% |
| NC(=O)c1c(NC(=O)c2ccc(F)cc2F)sc2c1CCC(=O)C2 | 83.4% |
| CCC(CC)N1C(=O)/C(=c2\sc3n(c2=O)NC2C(N=3)N(CC)C(=O)N2CC)c2ccccc21 (stereo not drawn) | 72.7% |
| Clc1cccc(/C=N/Nc2nc(N/N=C/c3cccc(Cl)c3Cl)nc(N3CCCCC3)n2)c1Cl | 102% |
| CCn1c2ccccc2c2cc(-n3nncc3-c3ccccc3)ccc21 | 31.6% |
| Cc1c(Cl)cccc1S(=O)(=O)Nc1ccc2c(c1)C(=O)N(C1CCC(=O)NC1=O)C2=O (stereo not drawn) | 78.9% |
| COc1ccc(NC(=O)CSc2nnc(-c3ccc4nc(-c5ccccc5)[nH]c4c3)o2)cc1 | 96.3% |
| CCOP(=O)(OCC)OC[C@]12CCC(C)(C)C=C1[C@H]1CC[C@@H]3[C@@]4(C)CC[C@H](OP(=O)(OCC)OCC)C(C)(C)[C@@H]4CC[C@@]3(C)[C@]1(C)CC2 | -59.7% (active) |
| CCOC(=O)C(=O)CC(=O)N1C(=S)NC(=O)C1CC(C)C (stereo not drawn) | 96.1% |
| COc1cc(Cn2cc3c(c2)-c2onc(CN4CCOCC4)c2CC3)cc(OC)c1OC | 100% |
| CC/C(=C/c1cc(OC)ccc1O)c1ccc2cc(OC)ccc2[o+]1 | 65.9% |
| O=C(O)c1ccc(-n2cc(CNc3cc(F)c(F)c(F)c3)c(-c3cccc(F)c3)n2)cc1 | 112% |
| C=CCn1c(SCC(=O)Nc2ccc(C(=O)/C=C/c3cccc([N+](=O)[O-])c3)cc2)nnc1-c1c[nH]c2ccccc12 | 106% |

What follows are compounds tested on COLO 205 colon in the same assay as above. Conditions: 10 µM unless noted.

| SMILES | growth |
| --- | --- |
| CCCCCc1ccc(S(=O)(=O)Nc2cc(-c3csc(NC(=O)CN4CCN(CCO)CC4)n3)ccc2OC)cc1 | -21.4% (active) |
| N/C(=N\C(N)=N\c1nc2ccccc2s1)c1ccc(C(F)(F)F)cc1 | 119% |
| CCn1c(SCC(=O)Nc2cccc(C(=O)/C=C/c3ccc(Br)cc3)c2)nc2ccccc2c1=O | 112% |
| O=S(=O)(NCCCNc1nccc(-c2[nH]c(-c3ccccc3)nc2-c2ccc(Cl)c(O)c2)n1)c1ccc(Br)cc1 | 81.3% |
| CS(=O)(=O)Nc1cc(-c2ccc3ncc(C#N)c(N[C@H](CO)c4ccccc4)c3c2)cnc1Cl | 57% |
| Cn1ccnc1C(=O)/C=C/c1ccc(CNC(=O)c2ccc(Cl)cc2)cc1 | 13.6% |
| O=C(Cn1cc(-c2ccccc2)nn1)Nc1nc(-c2ccc(Cl)cc2)cs1 | 117% |
| Nc1cc(F)ccc1NC(=O)c1ccc(NC(=O)C/C=C/c2cccnc2)cc1 | 21.2% |
| CCOC(=O)C1=NNC(c2ccc(Cl)cc2)C1C(=O)N1C(=S)NC(=O)C1CC(C)C (stereo not drawn) | 109% |
| COc1ccc(S(=O)(=O)NCCCNc2nccc(-c3[nH]c(-c4ccccc4)nc3-c3ccc(Cl)c(O)c3)n2)cc1 | 86.3% |
| N=c1c2cc(-c3ccccc3)oc2ncn1/N=C/c1ccc(Br)cc1 | 98.9% |
| CS(=O)(=O)Nc1cc(-c2ccc3ncc(C#N)c(Nc4cccc(Cl)c4F)c3c2)cnc1Cl | -74.5% (active) |
| C=CCn1c(SCC(=O)Nc2ccc(C(=O)/C=C/c3ccc(Cl)cc3)cc2)nnc1-c1c[nH]c2ccccc12 | 107% |
| Cc1ccc(NC(=O)c2ccc(CN3CCN(C)CC3)cc2)cc1Oc1ccc(-c2[nH]nc3ncnc(N)c23)cc1 | 28.1% |
| c1ccc(C(c2nc3ncncc3[nH]2)N2CSc3nc4ccccc4n3C2)cc1 (stereo not drawn) | 110% |
| COc1ccc(Cn2cc3c(c2-c2cc(OC)c(OC)c(OC)c2)CCc2c(CN4CCCC4)noc2-3)cc1 | 8.39% (active) |
| CC1=CC(=O)C2=C(C)CC(OC(=O)CCc3ccccc3)[C@@H]3[C@H](OC(=O)[C@@H]3C)[C@@H]12 (stereo partly drawn) | 95.2% |
| CCCCCc1ccc(S(=O)(=O)Nc2cccc(-c3csc(NC(=O)CN4CCN(CCO)CC4)n3)c2)cc1 | 59.2% |
| O=C(Nc1ccc(F)c(F)c1)c1cc(-c2ccc(F)cc2F)ccc1O | 82.1% |

| SMILES | growth |
| --- | --- |
| COc1c(N2CC3CCCNC3C2)c(F)cc2c(=O)c(C(=O)N/N=C/c3ccc(N(C)C)cc3)cn(C3CC3)c12 (stereo not drawn) | 104% |
| CC(=O)C1=C(C)NC(NN)=NC1c1cccc(Cl)c1 (stereo not drawn) | 114% |
| C=CCn1c(SCC(=O)Nc2ccc(C(=O)/C=C/c3ccc(Br)cc3)cc2)nnc1-c1c[nH]c2ccccc12 | 109% |
| COc1cc(Cn2cc3c(c2)-c2onc(CN4CCCC4)c2CC3)cc(OC)c1OC | 109% |
| O=C1Nc2ccccc2/C1=C/c1ccc(CO)n1-c1ccc(Cl)cc1 | 71.8% |
| O=C(CSc1nc2ccccc2c(=O)n1-c1ccc(Cl)cc1)N/N=C/c1ccc(N2CCCCC2)cc1 | 82.1% |
| Cc1ccc(-n2c(/C=C3\C(=O)Nc4ccccc43)ccc2CO)cc1 | 91.5% |
| NC(=O)c1c(NC(=O)c2ccc(F)cc2F)sc2c1CCC(=O)C2 | 98.7% |
| CCC(CC)N1C(=O)/C(=c2\sc3n(c2=O)NC2C(N=3)N(CC)C(=O)N2CC)c2ccccc21 (stereo not drawn) | 37.8% |
| Clc1cccc(/C=N/Nc2nc(N/N=C/c3cccc(Cl)c3Cl)nc(N3CCCCC3)n2)c1Cl | 90.3% |
| CCn1c2ccccc2c2cc(-n3nncc3-c3ccccc3)ccc21 | -10.9% (active) |
| Cc1c(Cl)cccc1S(=O)(=O)Nc1ccc2c(c1)C(=O)N(C1CCC(=O)NC1=O)C2=O (stereo not drawn) | 62.3% |
| COc1ccc(NC(=O)CSc2nnc(-c3ccc4nc(-c5ccccc5)[nH]c4c3)o2)cc1 | 108% |
| CCOP(=O)(OCC)OC[C@]12CCC(C)(C)C=C1[C@H]1CC[C@@H]3[C@@]4(C)CC[C@H](OP(=O)(OCC)OCC)C(C)(C)[C@@H]4CC[C@@]3(C)[C@]1(C)CC2 | -43.1% (active) |
| CCOC(=O)C(=O)CC(=O)N1C(=S)NC(=O)C1CC(C)C (stereo not drawn) | 107% |
| COc1cc(Cn2cc3c(c2)-c2onc(CN4CCOCC4)c2CC3)cc(OC)c1OC | 114% |
| CC/C(=C/c1cc(OC)ccc1O)c1ccc2cc(OC)ccc2[o+]1 | 56.1% |
| O=C(O)c1ccc(-n2cc(CNc3cc(F)c(F)c(F)c3)c(-c3cccc(F)c3)n2)cc1 | 126% |
| C=CCn1c(SCC(=O)Nc2ccc(C(=O)/C=C/c3cccc([N+](=O)[O-])c3)cc2)nnc1-c1c[nH]c2ccccc12 | 110% |
